Of roughly 7,900 targets only a part is listed; those with a hit were picked by preference. About 0.6% of all pairs of compound and target were hits.
Columns and labels:
Test in all cases: log2 fold change, soluble protein after heating vs DMSO (PISA); higher = thermal stabilisation; K562 cells, 10 uM, 30 min; active = over 0.2 and 3.5 SD of the protein, either way, in both replicates (recomputed)
erlotinib = compound: C#Cc1cccc(Nc2ncnc3cc(OCCOC)c(OCCOC)cc23)c1 [erlotinib]
How it was run: (§1)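 Quantification of soluble protein used TMTpro 16plex LC-MS/MS, with channel sums equalised. Samples were the supernatant after 21,000xg for 90 min of pooled aliquots from K562 cells (2×10^6 cells/mL) treated with 10 μM compound for 30 min, heated for 3 min over 48°C-58°C, and extracted in PBS with 0.5% NP-40 at 4°C. Values, from duplicates, describe thermal stability against control samples on a log2 fold-change scale.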

[1] = compound: C/C(=N\NC(=O)C1=CC(=CC=C1)S(=O)(=O)N2CCOCC2)/C3=C(C=CC(=C3)Cl)O
How it was run: as §1

[2] = compound: C1=CC(=C(C=C1Cl)C2=NC3=NC=CN=C3C(=N2)NC4=CC=NC=C4)F
How it was run: as §1

[3] = compound: C1=CC(=CC=C1C2=NC3=C(N2)C=C(C=C3)C(=O)N)OC4=CC=C(C=C4)Cl
How it was run: as §1

[4] = compound: C1=CC2=C(C=CC(=C2)/C=C\3/C(=O)NC(=NCC4=CC=CS4)S3)N=C1
How it was run: as §1

[5] = compound: C1=CC2=NC=CN=C2C=C1/C=C/3\C(=O)NC(=O)S3
How it was run: as §1

[6] = compound: C1=CC=C(C=C1)C2=NC(=C(N2)C3=CC=NC=C3)C4=CC(=C(C=C4)Cl)O
How it was run: as §1

[7] = compound: C1=CC=C2C(=C1)C3=NNC4=CC=CC(=C43)C2=O
How it was run: as §1

[8] = compound: C1CCN(C1)C(=O)NC2=CC=CC(=C2)NC3=NC=C(C(=N3)NCCC4=CN=CN4)Br
How it was run: as §1

[9] = compound: C1CN(CCC1(CC2=CC=C(C=C2)Cl)N)C3=NC=NC4=C3C=CN4
How it was run: as §1

IRAK-1-4 Inhibitor I = compound: C1COCCN1CCN2C3=CC=CC=C3N=C2NC(=O)C4=CC(=CC=C4)[N+](=O)[O-] [IRAK-1-4 Inhibitor I]
How it was run: as §1

ibrutinib = compound: C=CC(=O)N1CCC[C@@H](n2nc(-c3ccc(Oc4ccccc4)cc3)c3c(N)ncnc32)C1 [ibrutinib]
How it was run: as §1

[10] = compound: CC(=O)c1cnc2ccc(-c3cc(Cl)c(O)c(Cl)c3)nc2c1N[C@H]1CC[C@H](CN(C)C)CC1
How it was run: as §1

ralimetinib = compound: CC(C)(C)Cn1c(N)nc2ccc(-c3[nH]c(C(C)(C)C)nc3-c3ccc(F)cc3)nc21 [ralimetinib]
How it was run: as §1

[11] = compound: CC(C)(O)CC(=O)NCCn1ccc2ncnc(Nc3ccc(Oc4cccc(C(F)(F)F)c4)c(Cl)c3)c21
How it was run: as §1

[12] = compound: CC(C)C1=C2N=C(C=C(N2N=C1)NCC3=CC=CC=C3)NCCCCCCN
How it was run: as §1

[13] = compound: CC(C)C[C@@H](C=O)NC(=O)[C@H](CC(C)C)NC(=O)[C@H](CC(C)C)NC(=O)OCc1ccccc1
How it was run: as §1

pinometostat = compound: CC(C)N(C[C@H]1O[C@@H](n2cnc3c(N)ncnc32)[C@H](O)[C@@H]1O)[C@H]1C[C@@H](CCc2nc3cc(C(C)(C)C)ccc3[nH]2)C1 [pinometostat]
How it was run: as §1

[14] = compound: CC1=C(C(CC(=O)N1)C2=CC=C(C=C2)C(F)(F)F)C(=O)NC3=C(C=C4C(=C3)C=NN4)F
How it was run: as §1

[15] = compound: CC1=C(C2=C(C=C1)C(=O)C3=CC=CC=C3N2CCCN)C
How it was run: as §1

Measured: log2 fold change

UHRF1BP1 (UniProt Q6BDS2)
active: [12] 0.258
inactive: erlotinib -0.018 | [1] -0.01 | [2] 0.011 | [3] 0.033 | [4] 0.001 | [5] 0.008 | [6] -0.017 | [7] -0.009 | [8] -0.013 | [9] 0.008 | IRAK-1-4 Inhibitor I 0.007 | ibrutinib 0.023 | [10] -0.034 | ralimetinib -0.067 | [11] 0.097 | [13] 0.03 | pinometostat 0.006 | [14] 0.001 | [15] 0.029

VPS39 (UniProt Q96JC1)
Sequence of UniProt Q96JC1 (Q96JC1 whole entry, looked up): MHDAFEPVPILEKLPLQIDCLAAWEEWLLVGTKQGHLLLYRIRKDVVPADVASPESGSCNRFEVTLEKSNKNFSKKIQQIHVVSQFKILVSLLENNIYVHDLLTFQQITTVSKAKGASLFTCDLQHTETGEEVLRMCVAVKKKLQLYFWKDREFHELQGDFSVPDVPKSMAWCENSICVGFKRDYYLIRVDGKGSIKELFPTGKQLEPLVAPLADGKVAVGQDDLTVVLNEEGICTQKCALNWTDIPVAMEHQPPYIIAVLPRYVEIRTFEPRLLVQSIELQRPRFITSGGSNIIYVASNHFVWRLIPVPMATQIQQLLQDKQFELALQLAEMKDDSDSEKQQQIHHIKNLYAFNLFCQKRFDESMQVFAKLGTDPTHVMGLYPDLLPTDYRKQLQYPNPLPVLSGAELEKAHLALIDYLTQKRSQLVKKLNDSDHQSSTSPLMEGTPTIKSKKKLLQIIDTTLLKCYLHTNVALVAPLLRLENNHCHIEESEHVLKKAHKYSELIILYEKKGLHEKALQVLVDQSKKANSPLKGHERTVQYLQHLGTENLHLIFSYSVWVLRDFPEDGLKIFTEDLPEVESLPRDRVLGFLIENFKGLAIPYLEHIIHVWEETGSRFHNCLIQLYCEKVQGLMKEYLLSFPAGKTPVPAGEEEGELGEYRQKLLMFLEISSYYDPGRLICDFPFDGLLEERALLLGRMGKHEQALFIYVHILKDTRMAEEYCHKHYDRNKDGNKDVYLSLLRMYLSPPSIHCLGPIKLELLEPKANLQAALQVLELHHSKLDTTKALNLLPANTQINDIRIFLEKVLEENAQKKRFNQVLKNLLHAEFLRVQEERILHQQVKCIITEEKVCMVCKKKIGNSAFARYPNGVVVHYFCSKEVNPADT
inactive: erlotinib -0.006 | [1] 0.08 | [2] -0.005 | [3] 0.022 | [4] 0 | [5] 0.023 | [6] -0.014 | [7] -0.046 | [8] 0.01 | [9] 0.054 | IRAK-1-4 Inhibitor I -0.055 | ibrutinib -0.015 | [10] -0.036 | ralimetinib -0.018 | [11] -0.039 | [12] -0.265 | [13] 0.031 | pinometostat 0.032 | [14] -0.027 | [15] 0.008

VPS52 (UniProt Q8N1B4)
Sequence of UniProt Q8N1B4 (Q8N1B4 whole entry, looked up): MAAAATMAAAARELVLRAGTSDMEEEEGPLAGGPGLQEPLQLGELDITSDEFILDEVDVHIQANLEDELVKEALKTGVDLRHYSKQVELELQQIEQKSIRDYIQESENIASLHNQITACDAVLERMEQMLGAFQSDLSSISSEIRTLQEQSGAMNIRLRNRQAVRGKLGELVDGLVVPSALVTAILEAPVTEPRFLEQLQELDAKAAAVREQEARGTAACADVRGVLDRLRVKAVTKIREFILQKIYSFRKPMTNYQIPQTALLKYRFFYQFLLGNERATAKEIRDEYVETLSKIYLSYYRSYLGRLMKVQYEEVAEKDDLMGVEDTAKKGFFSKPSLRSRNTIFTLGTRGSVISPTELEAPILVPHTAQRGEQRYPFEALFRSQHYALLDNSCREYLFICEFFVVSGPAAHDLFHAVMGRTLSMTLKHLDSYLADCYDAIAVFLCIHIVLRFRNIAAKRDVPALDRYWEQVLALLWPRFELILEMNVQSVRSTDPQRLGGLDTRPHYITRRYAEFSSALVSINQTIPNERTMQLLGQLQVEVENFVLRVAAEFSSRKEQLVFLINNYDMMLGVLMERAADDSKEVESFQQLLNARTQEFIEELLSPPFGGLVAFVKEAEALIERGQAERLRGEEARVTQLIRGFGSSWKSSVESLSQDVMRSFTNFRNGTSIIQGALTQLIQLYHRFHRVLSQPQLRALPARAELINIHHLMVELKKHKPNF
inactive: erlotinib 0.019 | [1] 0.048 | [2] -0.029 | [3] 0.067 | [4] 0.032 | [5] 0.031 | [6] 0.004 | [7] 0.079 | [8] -0.033 | [9] -0.051 | IRAK-1-4 Inhibitor I -0.057 | ibrutinib 0.068 | [10] 0 | ralimetinib 0.05 | [11] -0.161 | [12] -0.02 | [13] 0.088 | pinometostat 0.048 | [14] -0.018 | [15] 0.142

UHRF1BP1L (UniProt A0JNW5)
active: [12] 0.242
inactive: erlotinib -0.024 | [1] 0.017 | [2] 0.016 | [3] 0.027 | [4] 0.042 | [5] 0.01 | [6] -0.009 | [7] 0.025 | [8] -0.007 | [9] 0.061 | IRAK-1-4 Inhibitor I 0.018 | ibrutinib -0.051 | [10] -0.076 | ralimetinib -0.009 | [11] 0.193 | [13] -0.004 | pinometostat 0.03 | [14] -0.027 | [15] -0.019

VTA1 (UniProt Q9NP79)
inactive: erlotinib -0.05 | [1] 0.124 | [2] 0.07 | [3] 0.018 | [4] -0.007 | [5] 0.025 | [6] -0.02 | [7] 0.029 | [8] 0.01 | [9] -0.024 | IRAK-1-4 Inhibitor I -0.02 | ibrutinib -0.001 | [10] -0.013 | ralimetinib -0.009 | [11] -0.074 | [12] -0.12 | [13] -0.007 | pinometostat -0.041 | [14] 0.012 | [15] 0.068

USP3 (UniProt Q9Y6I4)
Sequence of UniProt Q9Y6I4 (Q9Y6I4 whole entry, looked up): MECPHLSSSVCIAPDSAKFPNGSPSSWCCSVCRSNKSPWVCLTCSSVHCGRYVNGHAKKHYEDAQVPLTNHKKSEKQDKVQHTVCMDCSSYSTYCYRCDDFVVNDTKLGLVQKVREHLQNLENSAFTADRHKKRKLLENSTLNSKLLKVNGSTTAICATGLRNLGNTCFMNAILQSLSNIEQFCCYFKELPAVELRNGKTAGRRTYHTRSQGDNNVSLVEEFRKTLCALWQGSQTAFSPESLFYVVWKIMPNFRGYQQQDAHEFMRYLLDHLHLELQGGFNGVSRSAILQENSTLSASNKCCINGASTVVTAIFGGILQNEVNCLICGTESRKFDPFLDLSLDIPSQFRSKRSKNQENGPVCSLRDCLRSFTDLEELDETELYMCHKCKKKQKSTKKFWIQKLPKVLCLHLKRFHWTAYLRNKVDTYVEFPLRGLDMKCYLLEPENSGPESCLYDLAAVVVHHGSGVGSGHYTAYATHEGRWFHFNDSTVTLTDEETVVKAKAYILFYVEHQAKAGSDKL
inactive: erlotinib 0.099 | [1] 0.114 | [2] 0.121 | [3] 0.004 | [4] -0.062 | [5] 0.014 | [6] 0.057 | [7] -0.052 | [8] 0.007 | [9] 0.095 | IRAK-1-4 Inhibitor I 0.035 | ibrutinib -0.083 | [10] -0.126 | ralimetinib -0.013 | [11] -0.107 | [12] -0.146 | [13] -0.145 | pinometostat -0.075 | [14] 0.006 | [15] -0.006

TNFRSF10A (UniProt O00220)
Sequence of UniProt O00220 (O00220 whole entry, looked up): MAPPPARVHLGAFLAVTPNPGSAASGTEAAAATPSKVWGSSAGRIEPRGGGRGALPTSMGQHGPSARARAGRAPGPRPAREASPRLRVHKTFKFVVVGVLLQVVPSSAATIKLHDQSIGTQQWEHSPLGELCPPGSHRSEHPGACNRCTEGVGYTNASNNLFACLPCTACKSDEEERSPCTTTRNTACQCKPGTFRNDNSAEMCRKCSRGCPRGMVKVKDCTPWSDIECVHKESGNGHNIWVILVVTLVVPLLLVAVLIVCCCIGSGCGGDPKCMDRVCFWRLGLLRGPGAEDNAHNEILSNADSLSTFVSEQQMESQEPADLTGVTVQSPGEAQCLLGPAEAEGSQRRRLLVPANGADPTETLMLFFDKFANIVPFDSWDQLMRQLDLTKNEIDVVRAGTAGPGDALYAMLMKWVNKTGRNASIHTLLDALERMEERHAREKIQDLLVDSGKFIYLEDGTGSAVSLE
inactive: erlotinib -0.01 | [1] -0.05 | [2] -0.023 | [3] -0.014 | [4] 0.049 | [5] -0.012 | [6] -0.026 | [7] 0.018 | [8] -0.039 | [9] -0.049 | IRAK-1-4 Inhibitor I 0.002 | ibrutinib 0.034 | [10] -0.064 | ralimetinib -0.072 | [11] -0.073 | [12] 0.043 | [13] 0.078 | pinometostat -0.002 | [14] -0.003 | [15] 0.021

TNPO3 (UniProt Q9Y5L0)
Sequence of UniProt Q9Y5L0 (Q9Y5L0 whole entry, looked up): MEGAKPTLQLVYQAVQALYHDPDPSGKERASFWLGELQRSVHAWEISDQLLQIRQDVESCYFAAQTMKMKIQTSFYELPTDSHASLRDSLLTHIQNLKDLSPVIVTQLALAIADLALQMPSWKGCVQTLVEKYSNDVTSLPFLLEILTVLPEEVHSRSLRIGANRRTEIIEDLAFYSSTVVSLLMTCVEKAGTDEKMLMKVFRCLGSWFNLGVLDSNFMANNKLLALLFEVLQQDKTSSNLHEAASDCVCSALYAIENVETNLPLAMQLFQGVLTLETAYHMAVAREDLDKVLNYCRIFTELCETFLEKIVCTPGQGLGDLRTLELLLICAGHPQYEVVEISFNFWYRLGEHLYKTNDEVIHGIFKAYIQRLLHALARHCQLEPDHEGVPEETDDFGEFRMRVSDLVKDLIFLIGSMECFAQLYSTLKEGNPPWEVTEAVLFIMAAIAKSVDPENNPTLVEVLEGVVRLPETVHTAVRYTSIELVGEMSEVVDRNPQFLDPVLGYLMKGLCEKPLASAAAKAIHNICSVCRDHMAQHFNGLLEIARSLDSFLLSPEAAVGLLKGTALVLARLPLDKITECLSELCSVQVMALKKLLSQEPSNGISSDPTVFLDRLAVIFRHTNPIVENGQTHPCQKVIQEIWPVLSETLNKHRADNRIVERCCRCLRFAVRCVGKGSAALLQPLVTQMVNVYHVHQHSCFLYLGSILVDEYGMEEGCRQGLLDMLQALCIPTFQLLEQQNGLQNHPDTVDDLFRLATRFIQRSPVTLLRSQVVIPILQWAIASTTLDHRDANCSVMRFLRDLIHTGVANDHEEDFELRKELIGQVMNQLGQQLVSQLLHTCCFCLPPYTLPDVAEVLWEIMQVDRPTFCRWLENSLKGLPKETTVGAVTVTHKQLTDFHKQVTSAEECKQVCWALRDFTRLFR
inactive: erlotinib -0.01 | [1] 0.132 | [2] 0.068 | [3] -0.009 | [4] -0.014 | [5] 0.029 | [6] 0.023 | [7] -0.007 | [8] 0.004 | [9] -0.03 | IRAK-1-4 Inhibitor I -0.006 | ibrutinib -0.02 | [10] -0.014 | ralimetinib 0.024 | [11] -0.156 | [12] -0.154 | [13] -0.08 | pinometostat 0.006 | [14] 0.036 | [15] -0.02

TTC4 (UniProt O95801)
Sequence of UniProt O95801 (O95801 whole entry, looked up): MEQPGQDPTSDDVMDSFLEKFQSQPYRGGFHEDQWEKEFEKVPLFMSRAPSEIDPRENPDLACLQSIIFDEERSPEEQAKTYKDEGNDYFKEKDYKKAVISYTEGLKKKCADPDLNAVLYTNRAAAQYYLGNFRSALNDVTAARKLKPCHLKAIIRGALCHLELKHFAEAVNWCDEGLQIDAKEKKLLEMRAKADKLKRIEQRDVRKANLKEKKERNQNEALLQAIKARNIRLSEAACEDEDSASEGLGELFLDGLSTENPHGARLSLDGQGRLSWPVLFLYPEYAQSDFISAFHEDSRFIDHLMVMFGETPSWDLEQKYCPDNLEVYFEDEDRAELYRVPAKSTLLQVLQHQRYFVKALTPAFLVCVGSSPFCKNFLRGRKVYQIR
inactive: erlotinib 0.094 | [1] 0.081 | [2] 0.016 | [3] 0.005 | [4] 0.061 | [5] -0.007 | [6] 0.081 | [7] 0.025 | [8] -0.057 | [9] -0.018 | IRAK-1-4 Inhibitor I -0.058 | ibrutinib -0.031 | [10] -0.052 | ralimetinib 0.168 | [11] -0.072 | [12] -0.119 | [13] 0.024 | pinometostat -0.015 | [14] -0.001 | [15] 0

UBR2 (UniProt Q8IWV8)
active: [13] 0.351
inactive: erlotinib 0.019 | [1] 0.067 | [2] -0.108 | [3] 0.051 | [4] 0.045 | [5] 0.046 | [6] -0.08 | [7] -0.189 | [8] 0.016 | [9] 0.018 | IRAK-1-4 Inhibitor I 0.002 | ibrutinib -0.102 | [10] -0.11 | ralimetinib 0.029 | [11] -0.086 | [12] -0.058 | pinometostat 0.137 | [14] -0.01 | [15] 0.076

TRMT61A (UniProt Q96FX7)
Sequence of UniProt Q96FX7 (Q96FX7 whole entry, looked up): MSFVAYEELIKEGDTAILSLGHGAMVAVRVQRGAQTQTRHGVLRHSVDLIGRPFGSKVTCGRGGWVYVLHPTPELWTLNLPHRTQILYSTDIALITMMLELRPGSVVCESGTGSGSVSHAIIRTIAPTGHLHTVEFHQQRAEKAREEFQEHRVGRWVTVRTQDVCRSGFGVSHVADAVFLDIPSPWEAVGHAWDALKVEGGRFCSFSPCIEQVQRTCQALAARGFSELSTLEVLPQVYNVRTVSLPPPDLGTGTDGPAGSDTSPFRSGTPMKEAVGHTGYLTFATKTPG
inactive: erlotinib -0.03 | [1] -0.062 | [3] 0.087 | [4] -0.059 | [5] -0.07 | [6] -0.017 | [7] -0.046 | [8] 0.054 | [9] 0.054 | IRAK-1-4 Inhibitor I 0.07 | ibrutinib 0.14 | [10] -0.002 | ralimetinib 0.06 | [11] 0.109 | [12] -0.099 | [13] 0.086 | pinometostat 0.188 | [14] -0.034 | [15] -0.401
active: [2] -0.354

USO1 isoform 2 (UniProt O60763)
inactive: erlotinib -0.008 | [1] 0.046 | [2] 0.051 | [3] -0.028 | [4] -0.049 | [5] 0.059 | [6] 0.004 | [7] -0.028 | [8] 0.033 | [9] -0.014 | IRAK-1-4 Inhibitor I 0.05 | ibrutinib -0.025 | [10] 0.066 | ralimetinib 0.004 | [11] -0.061 | [12] -0.108 | [13] -0.01 | pinometostat 0.008 | [14] -0.011 | [15] -0.005

UBE2Q1 (UniProt Q7Z7E8)
Sequence of UniProt Q7Z7E8 (Q7Z7E8 whole entry, looked up): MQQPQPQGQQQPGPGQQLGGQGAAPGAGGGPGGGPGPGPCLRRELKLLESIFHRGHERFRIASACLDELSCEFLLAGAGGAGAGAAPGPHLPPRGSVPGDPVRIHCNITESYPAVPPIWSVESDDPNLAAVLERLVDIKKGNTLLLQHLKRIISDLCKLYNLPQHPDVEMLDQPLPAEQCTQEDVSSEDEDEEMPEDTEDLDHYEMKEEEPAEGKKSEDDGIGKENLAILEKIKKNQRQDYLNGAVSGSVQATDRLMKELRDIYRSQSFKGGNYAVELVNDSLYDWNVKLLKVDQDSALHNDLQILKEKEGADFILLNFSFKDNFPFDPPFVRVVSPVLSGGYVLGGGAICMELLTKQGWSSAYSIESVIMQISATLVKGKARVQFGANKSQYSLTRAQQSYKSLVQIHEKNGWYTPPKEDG
inactive: erlotinib 0.058 | [1] 0.006 | [2] 0.059 | [3] 0.017 | [4] 0.019 | [5] 0.061 | [6] 0.014 | [7] 0.026 | [8] -0.016 | [9] -0.037 | IRAK-1-4 Inhibitor I 0.024 | ibrutinib -0.012 | [10] 0.029 | ralimetinib -0.015 | [11] -0.062 | [12] -0.192 | [13] -0.11 | pinometostat 0.005 | [14] -0.01 | [15] -0.006

VPS8 (UniProt Q8N3P4)
inactive: erlotinib 0.005 | [1] 0.036 | [2] 0.017 | [3] -0.024 | [4] 0.016 | [5] 0.031 | [6] 0.041 | [7] 0.012 | [8] 0.026 | [9] 0.027 | IRAK-1-4 Inhibitor I -0.085 | ibrutinib -0.117 | [10] -0.004 | ralimetinib 0.088 | [11] -0.079 | [12] -0.254 | [13] 0.052 | pinometostat 0.039 | [14] 0.026 | [15] 0.015

TNPO2 (UniProt O14787)
inactive: erlotinib 0.075 | [1] 0.115 | [2] 0.033 | [3] -0.064 | [4] 0.077 | [5] 0.017 | [6] 0.018 | [7] -0.008 | [8] 0.027 | [9] -0.008 | IRAK-1-4 Inhibitor I -0.088 | ibrutinib -0.023 | [10] -0.051 | ralimetinib 0.027 | [11] -0.138 | [13] -0.042 | pinometostat 0.012 | [14] 0.023 | [15] -0.171
active: [12] -0.339

WBP4 (UniProt O75554)
Sequence of UniProt O75554 (O75554 whole entry, looked up): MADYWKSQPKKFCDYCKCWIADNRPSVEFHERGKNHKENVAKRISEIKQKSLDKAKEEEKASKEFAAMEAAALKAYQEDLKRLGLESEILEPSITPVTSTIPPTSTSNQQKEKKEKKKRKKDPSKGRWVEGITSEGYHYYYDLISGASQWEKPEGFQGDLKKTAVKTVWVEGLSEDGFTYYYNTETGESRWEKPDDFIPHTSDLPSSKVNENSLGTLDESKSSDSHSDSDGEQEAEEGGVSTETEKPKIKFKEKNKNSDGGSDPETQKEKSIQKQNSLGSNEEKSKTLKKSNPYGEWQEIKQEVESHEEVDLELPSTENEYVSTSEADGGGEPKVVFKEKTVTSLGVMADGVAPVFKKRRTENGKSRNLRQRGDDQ
inactive: erlotinib 0 | [1] -0.07 | [2] 0.04 | [3] 0.009 | [4] -0.082 | [5] 0.031 | [6] -0.059 | [7] -0.055 | [8] 0.031 | [9] 0.036 | IRAK-1-4 Inhibitor I 0.082 | ibrutinib -0.001 | [10] 0.033 | ralimetinib -0.057 | [11] -0.001 | [12] 0.098 | [13] 0.041 | pinometostat -0.06 | [14] -0.003 | [15] 0.02

From the supplement of paper PMC10849652
